Assay outcomes from PubChem BioAssay.
An excerpt weighted towards active compounds, which were near 2.4% of everything screened.
D2 PAM-1: HTS Assay for Positive Allosteric Modulators of the Human D2 Dopamine Receptor: Primary Screen for Potentiators; AID 485347, 2010; hit rate 0.34% among 340,000; potentiation, % at 10 µM; HEK293 T-REx D2, calcium flux, EC20 dopamine potentiation;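 active = potentiation over 3 SD above the plate norm, cut at about 30% in these data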; note: 0% is about no effect
Target sequence (P14416 whole entry, looked up): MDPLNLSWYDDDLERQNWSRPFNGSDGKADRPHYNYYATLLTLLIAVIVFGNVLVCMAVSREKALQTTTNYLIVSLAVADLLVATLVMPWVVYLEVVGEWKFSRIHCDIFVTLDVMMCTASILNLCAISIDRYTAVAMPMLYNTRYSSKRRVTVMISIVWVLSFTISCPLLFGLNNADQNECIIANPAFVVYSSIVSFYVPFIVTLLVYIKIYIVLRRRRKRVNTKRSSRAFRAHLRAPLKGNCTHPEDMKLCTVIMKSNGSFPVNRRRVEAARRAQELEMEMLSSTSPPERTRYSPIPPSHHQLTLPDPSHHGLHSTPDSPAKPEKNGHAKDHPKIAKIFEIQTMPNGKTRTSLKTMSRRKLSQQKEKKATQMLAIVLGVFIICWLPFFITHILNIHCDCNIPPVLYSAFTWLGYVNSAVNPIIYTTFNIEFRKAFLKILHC
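Tetracycline-induced Hek293 Trex D2 cells, force-coupled to calcium, loaded with no-wash calcium dye. Compound added with 180 s kinetic read for agonism, then EC20 dopamine and a further 180 s read for potentiation.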
D2 ag-1: Beta-Arrestin HTS for Positive Allosteric Modulators of the Human D2 Dopamine Receptor: Agonists; DiscoveRx PathHunter D2 beta-arrestin, luminescence, 90 min; 100% = 57 uM dopamine signal; activation, % (test concentration not listed); hit rate 0.084% among 360,000; AID 624465, 2012; in the data active = activation above about 40%
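DiscoveRx PathHunter D2 beta-arrestin cells (2,100/well) attached overnight, then compound-stimulated 90 min at 37 C in HBSS/10 mM HEPES/0.1% Tween-20 buffer; beta-galactosidase complementation read by luminescence after 1 h at ambient temperature. Dopamine 57 uM final (EC100) as control.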
D2 ag-2: HTS Assay for Allosteric Agonists of the Human D2 Dopamine Receptor: Primary Screen for Agonists; HEK293 T-REx D2 cells, calcium flux agonist mode; hit rate 0.53% among 340,000; activation, % at 2 µM;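 active = activation over 3 SD above normal in the single-dose calcium agonist read, cut at about 30% in these data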; note: 0% is about no effect
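Agonism is scored from calcium flux in a force-coupled, inducible HEK293 cell line expressing D2, read kinetically for 180 s after compound addition against dopamine controls.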
D2 PAM-2: Beta-Arrestin HTS for Positive Allosteric Modulators of the Human D2 Dopamine Receptor: Potentiators; D(2) dopamine receptor (Homo sapiens), P14416; hit rate 0.23% among 360,000; DiscoveRx D2 beta-arrestin cells, luminescence, 90 min; 100% = 57 uM dopamine signal; potentiation, % (concentration not given with the values); in the data active = potentiation above about 50%
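PathHunter beta-arrestin assay in DiscoveRx D2 cells. Compounds were added with an EC20 of dopamine (50 nM final) for 90 min at 37 deg C. Luminescence was read 1 h after detection reagent, with 57 uM dopamine as the EC100 control.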
D2 antagonist: HTS Assay for Allosteric Antagonists of the Human D2 Dopamine Receptor: Primary Screen for Antagonists; AID 485344, 2010; inhibition, % at 10 µM; hit rate 2% among 340,000; HEK293 TREx D2 cells, calcium flux, dopamine EC80; in the data active = inhibition above about 30%; inactive = below that, where a call was filed; note: 0% is about no effect
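Calcium flux kinetic readout in an inducible HEK293 TREx D2 line plated overnight at 30 C. After 180 s compound exposure, an EC80 dopamine challenge follows with another 180 s kinetic read to detect antagonism.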
Numbers without * were called inactive; nt = no result shown; ! = not confirmed by another sample.

SMILES	D2 PAM-1	D2 ag-1	D2 ag-2	D2 PAM-2	D2 antagonist
CCOC(=O)[C@H]1[C@H]2COc3ccc(Br)cc3[C@@H]2N2C(=O)CN(Cc3ccc(Cl)cc3)C(=O)[C@@]12C	nt	-4	nt	-1	nt
Cn1c(SCc2nc3ccccc3c(=O)[nH]2)nc2ccccc21	0	-3	0	-11	8
CC1=Nc2cc(C(=O)NC(C)C)ccc2Sc2ccc(C)cc21	1	nt	1	nt	nt
CCCCNC(=O)CSc1cc(=O)n(C)c2ccccc12	-3	-4	-1	-6	35*
COc1cccc(C(=O)NCC(=O)N/N=C/c2cccc(OC(=O)c3ccc([N+](=O)[O-])cc3)c2)c1	nt	4	nt	4	nt
COc1ccccc1C(=O)NC1CC2CCC(C1)N2Cc1ccccc1 (stereo not given)	-32	1	-1	-5	89*
COc1cccc(NS(=O)(=O)c2ccc(Br)s2)c1	8	0	0	-8	34*
COc1ccc(OC)c(NC(=O)Nc2ccc(Cl)cc2)c1	-25	-1	-2	-27	46*
CCc1cc2c(cc3c(=O)n(CC(=O)NC4CCCCC4)nc(CC)n32)s1	-5	nt	nt	nt	nt
COc1ccccc1N1CCN(c2ccc(=O)n(CC(=O)Nc3cc(F)ccc3C)n2)CC1	-2	nt	-1	nt	nt
CC(NC(=O)c1cccc(S(=O)(=O)N(C)C)c1)C1CC2CCC1C2 (stereo not given)	3	-2	-2	-8	-13
CCc1nnc2n1N=C(c1ccc(OC)cc1)CS2	4	-3	0	-7	34*
Cc1ccc(S(=O)(=O)N(C)C)cc1NC(=O)COC(=O)c1n[nH]c(=O)c2ccccc12	-21	-7	0	-19	52*
O=C(CN1CCN(Cc2ccccc2Cl)C1=O)NC1CCCCCCC1	0	-1	-2	5	31*
CCOc1ccc(C(=O)Oc2cc(C)[nH]c(=O)c2[N+](=O)[O-])cc1	6	-3	0	-2	15
CCOC(=O)/C(C(=Nc1ccccc1)Nc1ccccc1)=C(\C)O	7	-2	-1	-12	-8
Cc1ccc(Cl)c(OCCCN(C)Cc2ccccc2)c1	-22	-4	0	-24	63*
COc1ccc(-c2cc(C(=O)Nc3cc(C)on3)no2)cc1	-10	-1	2	-9	3
COc1cc(/C=C2/SC(=Nc3ccc(O)cc3)NC2=O)cc(OC)c1O	-25	8	51*	5	3
CN(C)c1ccc(CNC(=O)CN2C(=O)C3CCCCN3c3ccc(C(=O)N4CCCC4)cc32)cc1 (stereo not given)	2	nt	0	nt	nt
O=C(NN1CCOCC1)c1ccccc1Br	33*	-2	1	-2	11
COC(=O)c1cc(S(=O)(=O)N2CCC(c3cc(OC)ccc3OC)C2)c[nH]1 (stereo not given)	83*	3	0	-5	-11
Cc1cc(OCCN2CCOCC2)ccc1Cl	-2	5	0	-7	46*
COc1ccc(OCC(=O)NNC(=O)c2cccs2)cc1	3	1	0	10	1
O=C(Cn1c(SCC(=O)Nc2ccc(F)cc2)nc2ccccc21)NCc1ccc(Cl)cc1	4	nt	0	nt	nt
SMILES	D2 PAM-1	D2 ag-1	D2 ag-2	D2 PAM-2	D2 antagonist
COC(=O)c1cc(NC(=O)Cc2cc(OC)c(OC)c(OC)c2)cc(C(=O)OC)c1	3	0	-1	-27	40*
C=CCN1C2CCCC1CC(NC(=O)Nc1cccc(C(C)=O)c1)C2 (stereo not given)	-13	-3	10	-23	33*
CNc1nc(NC)nc(NNC(=O)c2ccccc2)n1	nt	0	nt	-10	nt
O=C(CN1CCOCC1)Nc1scc2c1c(=O)oc1ccccc12	-7	-1	0	-2	36*
Cc1cc2oc(=O)cc(CSc3nnc(-c4cccs4)o3)c2cc1C(C)C	-9	-3	0	1	36*
Cc1cc2ccccc2n1CCNC(=O)COc1ccccc1	-18	-6	0	-18	39*
O=C(CN1C(=O)c2ccccc2Sc2ccc(C(=O)N3CCOCC3)cc21)Nc1ccc(Cl)cc1F	-7	nt	0	nt	nt
CCOc1ccc2c(c1)c(=O)c(C(=O)c1ccc3c(c1)OCO3)cn2Cc1cccc(F)c1	11	nt	0	nt	nt
CCOC(=O)c1c(S(=O)(=O)N2CCC(C(=O)Nc3ccccc3OC)CC2)c(C)n(CC)c1C	4	nt	0	nt	nt
COc1ccc(N(C)S(=O)(=O)c2cccc(C(=O)NCC(c3ccco3)N3CCCC3)c2)cc1 (stereo not given)	-20	-5	0	-44	23
COc1ccc(S(=O)(=O)CCc2nc3ccccc3s2)cc1	-3	-3	0	-2	59*
COc1ccc(CNC(=O)C2=C(C)C(=O)OC23CCN(C(C)=O)CC3)cc1	4	nt	1	nt	nt
Cc1ccc(CNC(=O)C(C)OC(=O)c2ccco2)cc1 (stereo not given)	2	-2	0	-2	6
CCc1ccccc1NC(=O)CN(Cc1ccccc1)S(=O)(=O)c1ccc(Br)cc1	-5	nt	1	nt	nt
O=C(CC1SC(N2CCOCC2)=NC1=O)Nc1ccccc1Cl (stereo not given)	-25	0	-1	-7	40*
COc1ccc(NC(=O)CN2CCN(c3ccc(F)cc3)CC2)cc1Cl	-4	-3	1	-20	5
COc1cccc(NC(=S)N(CCCN2CCC(C)CC2)Cc2cccs2)c1	-35	-3	2	-17	59*
N#Cc1c(F)cccc1N1CCN(Cc2ccc3c(c2)OCO3)CC1	-35	-4	7	-19	85*
Cc1ccc(S(=O)(=O)N(C)/N=C/c2ccc(C(=O)O)cc2)cc1	-3	-4	0	2	30*
COc1ccc(C(=O)Nc2cccc(OCc3cc(=O)n4c5c(sc4n3)CCCC5)c2)cc1	-1	nt	0	nt	nt
Cc1cc(=O)nc2c3ccccc3n(C(C)C(=O)Nc3c(F)c(F)c(F)c(F)c3F)n12 (stereo not given)	4	4	0	1	45*
CC1(C(=O)OCC(=O)NCc2ccc(Cl)cc2)CC1(Cl)Cl (stereo not given)	nt	-5	nt	-4	nt
N#Cc1c(NC(=O)/C=C/c2ccco2)sc2c1CCCC2	-22	-5	0	-34	57*
Cc1cc(NC(=O)CSc2nc(C(C)C)nc3sc(C)c(C)c23)no1	6	7	0	3	35*
